The list is not random: actives were taken first. Their share in the collection is about 2.8%.
MITF TRPM1 inh: inhibitors of MITF-dependent TRPM1 promoter reporter, primary screen, cell-based, SK-MEL-5, single point, luciferase. hit rate 0.83% among 330,000. SK-MEL-5 TRPM1 promoter luciferase, 24 h. inhibition, % at 12.5 µM. AID 488899, 2010;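 active means mean inhibition across replicates of 60% or more, whatever share of single replicates reaches that level; inconclusive means some that reach 60%, reason not given; inactive means mean inhibition across replicates below 60%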
HIF-2a block: HIF-2a reporter inhibitors, primary screen, luminescence, 786-0 RCC cells. 786-0 RCC cells HIF-2a reporter, luciferase luminescence, overnight. inhibition, % at 18.8 µM. hit rate 0.72% among 360,000. AID 624352, 2012;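 active means inhibition of the luminescence signal of 40% or more relative to plate controls, in a single-dose primary screen at 18.75 µM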
Shn3 inh set2: reduction of Shn3 3'UTR firefly luciferase signal, primary screen, Schnurri-3 inhibitor project, cell-based, Clone20 osteoblasts, set 2 | inhibition, % at 12.5 µM | Clone20 osteoblast Shn3 3'UTR firefly luciferase, 24 h | hit rate 0.52% among 360,000;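 active means mean inhibition of at least 75% with every replicate also reaching 75%; inconclusive means mean inhibition at least 75% but some replicate below; inactive means mean inhibition below 75%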;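 further: 0% = median of neutral control wells and 100% = pilot-screen positive control compound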
KKLEB cytotox: cytotoxicity in KKLEB CF airway cells, primary screen, cytotoxicity control for CF NF-kB inhibitor project, cell-based, uHTS, fluorescence assay plates; KKLEB CF airway cells viability, ATPlite luminescence, overnight; active compounds read low; cells stimulated with P. aeruginosa culture filtrate; activity change (cytotoxicity), % at 5 µM; hit rate 0.36% among 360,000; AID 602141, 2011;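 active means corrected activity change at or below -50% at 5 µM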
CF NFkB block: inhibitors of PAF-induced NF-kB signaling, primary screen, cell-based, GFP fluorescence, uHTS. KKLEB NF-kB-GFP reporter, GFP fluorescence overnight. inhibition, % at 5 µM. AID 588850, 2011. hit rate 0.86% among 360,000;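 active means at least 50% inhibition at 5 µM, scaled per plate between neutral and stimulator controls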;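 further: PAF is a Pseudomonas aeruginosa culture filtrate used as stimulus; plate controls were PAF-stimulated DMSO wells for no effect and unstimulated DMSO wells for full effect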
Peg3 prom inh-1: Peg3 promoter-driven luciferase inhibitors, primary screen, cell-based, HeLa, luciferase luminescence; HeLa PEG-Prom luciferase reporter, overnight; inhibition, % at 20 µM; hit rate 1.7% among 360,000; AID 588405, 2011;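 active means inhibition of at least 50% at 20 µM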
Peg3 prom inh-2: Peg3 promoter reporter inhibitors, retest, confirmation, cell-based, HeLa, luciferase reporter, single concentration; inhibition, % at 20 µM; hit rate 84% among 1,300; HeLa PEG-Prom luciferase reporter, luminescence, overnight; shares compounds with Peg3 prom inh-1;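 active means at 20 µM dose, 40% or more inhibition averaged across four replicates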
Numbers without * were called inactive; ? = inconclusive; nt = no result shown; ! = not confirmed by another sample.

SMILES	MITF TRPM1 inh	HIF-2a block	Shn3 inh set2	KKLEB cytotox	CF NFkB block	Peg3 prom inh-1	Peg3 prom inh-2
O=C(COC(=O)Cc1n[nH]c(=O)c2ccccc12)Nc1ccc(Cl)cc1F	4.0	15.5	nt	2.5	-0.8	11.0	nt
COC(=O)c1ccccc1-c1ccc(/C=N/Nc2nc(N3CCCC3)nc(N3CCCC3)n2)o1	5.6	14.1	19.2	6.0	-12.8	51.9*	56.4*
CCN(CC)S(=O)(=O)c1ccc(C(=O)NC(=S)N2CCCCC2C)cc1 (stereo not drawn)	nt	3.7	-18.6	-7.1	13.7	11.2	nt
CCCc1ccc(-c2cc(C(=O)NN3CCOCC3)c3ccccc3n2)cc1	-59.6	-152.2	-25.1	-30.1	-50.4	-152.8	nt
O=C(c1cc([N+](=O)[O-])[nH]n1)N1CCSCC1	-3.1	14.3	4.5	-7.2	7.9	15.3	nt
Cc1cccc(N2CCN(C(=O)C3CCN(c4ncnc5c4nc4n5CCCCC4)CC3)CC2C)c1 (stereo not drawn)	43.5	1.1	75.0	-9.0	-7.7	55.3*	43.1*
CC1(Cc2cc(Cl)ccc2C(F)(F)F)C(=O)Nc2ccc(OC(F)(F)F)cc21 (stereo not drawn)	nt	10.0	3.7	-1.0	-13.0	52.0*	12.7
CCOC(=O)c1nnn(-c2ccccc2)c1C	-13.8	-28.8	-24.7	-2.4	3.0	-32.1	nt
CN(C)c1ccc(-c2nc3ccccn3c2/N=C/c2ccc(Br)cc2)cc1	-2.7	35.9	23.9	-9.4	-7.5	54.1*	40.9*
CCc1ccc(NC(=O)CSc2nc3ccccc3c(=O)n2CCCN2CCC(C)CC2)cc1	-11.7	-6.1	26.4	-14.1	14.5	92.9*	94.7*
Cc1cccc2c(SCC(N)=O)nc(-c3ccccc3)nc12	0.1	10.3	4.9	-0.3	-3.7	50.9*	32.9
Cc1cc(S(=O)(=O)c2ccc(Cl)cc2)nc(S(=O)(=O)c2ccc(Cl)cc2)c1C#N	nt	89.0*	90.8*	-93.4*	87.5*	112.8*	96.7*
Cc1cccc(N2CCN(C(=O)C3CCN(c4ncnc5c4nc4n5CCCCC4)CC3)CC2)c1C	49.6	5.8	68.3	6.1	-14.3	52.2*	58.4*
CSCCC(c1nnnn1C1CCCCC1)N1CCN(C/C=C/c2ccccc2)CC1 (stereo not drawn)	nt	-10.1	-8.3	3.7	-1.8	4.3	nt
Cc1cccc(N2C(=O)CC(Sc3nc(C)cc(C)n3)C2=O)c1 (stereo not drawn)	-7.7	4.1	-4.1	6.3	1.0	11.0	nt
CC(C)N1CCc2c(sc(NC(=O)c3cc4cc([N+](=O)[O-])ccc4s3)c2C(N)=O)C1	nt	4.6	24.5	-1.6	-38.6	96.8*	97.9*
Cc1cccc(N=C2Sc3nc4c(C)c(C)ccc4cc3CN2CCN2CCOCC2)c1	-3.4	-14.0	-13.5	-4.9	-0.4	55.0*	56.7*
Cc1onc(-c2ccccc2)c1C(=O)Nc1ccc(S(=O)(=O)NC(C)(C)C)cc1	13.0	27.2	13.6	-12.8	-9.8	25.3	nt
CC1(C2CC(C(F)(F)F)n3nc(C(=O)O)cc3N2)CC1 (stereo not drawn)	-3.9	-63.1	-43.5	8.5	1.4	-46.9	nt
O=C(c1ccoc1)N1CCN(c2cc(-c3cccnc3)nc3cc(-c4cccc(Cl)c4)nn23)CC1	nt	-5.7	31.9	-1.4	4.3	54.1*	28.6
Cn1nc(-c2ccc(Cl)cc2)cc1NC(=O)CSCC(=O)O	nt	17.1	-2.6	-0.7	-0.5	13.9	nt
CC1CCC(NC(=O)COC(=O)c2ccco2)CC1 (stereo not drawn)	-3.6	-2.4	-6.6	3.3	-13.8	-22.3	nt
OC[C@@H]1[C@@H](c2ccc(Cl)cc2)C(c2cccc(Cl)c2)=NN1c1ccccc1	-4.3	-3.0	13.6	-1.6	34.0	54.2*	64.9*
CSCCC(NC(=O)c1cccc(C)c1)C(=O)NCc1cccs1 (stereo not drawn)	16.2	9.3	2.5	-5.4	-3.4	3.8	nt
O=C1c2ccccc2C(=O)C12OC2c1ccc(Cl)cc1Cl (stereo not drawn)	?	-14.3	95.1*	-67.6*	96.4*	99.1*	50.5*
SMILES	MITF TRPM1 inh	HIF-2a block	Shn3 inh set2	KKLEB cytotox	CF NFkB block	Peg3 prom inh-1	Peg3 prom inh-2
CCOC(=O)CCc1c(C(=O)OCC)[nH]c(CC)c1C(=O)OCc1ccccc1	-2.5	5.2	0.1	-13.0	23.1	22.3	nt
COc1cc(SC)ccc1C(=O)Nc1ncc(C)s1	65.5*	48.9*	41.0	-53.3*	-9.6	77.2*	60.8*
Cc1ccc(C(=O)OC(C(=O)O)C(OC(=O)c2ccc(C)cc2)C(=O)O)cc1 (stereo not drawn)	-2.6	19.8	8.9	13.5	-3.1	-76.2	nt
COc1cc(O)c(CCC(=O)c2ccc(OC)c(OC)c2)c(OC)c1	7.6	5.7	-6.4	-16.9	12.1	11.0	nt
O=C(Nc1cccc(Cl)c1)c1cccc(Oc2ccc([N+](=O)[O-])cc2Cl)c1	12.2	-40.1	1.6	-1.5	22.7	33.7	nt
COc1ccccc1N(CC(=O)N/N=C/c1c(O)ccc2ccccc12)S(C)(=O)=O	48.3	22.0	73.3	-1.8	1.3	50.3*	70.1*
CCC(C)NC(=O)c1c(N)n(/N=C/c2cccnc2)c2nc3ccccc3nc12 (stereo not drawn)	-7.0	-43.8	2.0	-6.0	-2.4	50.4*	15.5
COc1cc(/C=C2\SC(=Nc3ccccc3OC)NC2=O)ccc1O	46.2	16.4	-10.9	-31.1	51.1*	64.3*	67.9*
O=c1oc2ccccc2cc1-c1cn2ccccc2n1	81.3*	65.9*	?	-78.0*	27.0	78.5*	64.5*
C[n+]1c2cc(N)ccc2cc2ccc(N)cc21	63.9*	41.2*!	?	3.9	-375.5	95.7*	96.0*
COc1cccc(/C=N/NC(=O)c2c(-c3ccccc3)noc2C)c1O	47.2	-6.7	88.3*	-11.4	6.8	55.2*	56.2*
CCOc1ccc(NC(=O)COC(=O)C23CC4CC(CC(C4)C2)C3)c([N+](=O)[O-])c1	-9.4	12.9	11.9	-12.6	5.2	15.9	nt
CCc1ccc(S(=O)(=O)NC(=S)NC2CCCCC2)cc1	6.6	-4.8	19.2	12.6	-14.0	5.9	nt
CC(=O)N1CCN(c2cc(-c3ccccc3)nc3cc(-c4cccc(Cl)c4)nn23)CC1	nt	-26.7	-0.4	-1.4	6.2	54.8*	57.7*
COc1ccc(N=CC2=C(O)c3ccccc3C2=O)cc1	30.1	7.5	39.6	-51.2*	-10.2	74.8*	-3.5
CC1(C)Cc2c(c(N3CCOCC3)nc3sc4c(=O)[nH]cnc4c23)CS1	-16.5	7.2	13.7	-14.5	35.1	9.1	nt
